Source: PMC7155171, “Probing the Open Global Health Chemical Diversity Library for Multistage-Active Starting Points for Next-Generation Antimalarials” (ACS Infectious Diseases, 2020)

Columns and labels:
[1] = test system: P. berghei liver stage (PbLuc); design: species or system HepG2-A16-CD81; P. berghei luciferase sporozoite infection of hepatocytes, liver stage luminescence; settings: inhibitor; for PbLuc primary screen (10uM): inhibition % (n=1): 48 h
[2] = test system: HepG2-A16-CD81 hepatocytes; design: Uninfected hepatocyte viability, CellTiter-Glo luminescence; settings: cytotoxicity primary screen, inhibitor

SMILES | PbLuc primary screen (10uM): inhibition % (n=1) [1] [%] | PbLuc primary screen (2uM): inhibition % (n=1) [1] [%] | HepG2 toxicity primary screen (10uM): inhibition % (n=1) [2] [%]
COc1cccc(Cn2nc(C)c3c(NC(=O)C(C)OC)[nH]nc32)c1 (stereo not drawn) [DDD01063202] | 39.7 | -10.78 | -2.03
COc1cc(OC)c(-c2nc3c(C4CC4)[nH]n(C)c-3n2)cc1OC [DDD01244474] | 41.8 | -47.16 | -5.02
Cc1[nH]n(-c2ccc(F)cc2)c2nnc(N)c1-2 [DDD01065623] | 46.4 | 39.0185 | 13.6
CCc1cc(=O)n2nc(C3CCN(C(=O)c4ccncc4)CC3)cc2[nH]1 [DDD01057177] | 32.85 | -9.67 | 3.51
CCCn1ncc(-c2nc3c[nH]n(CC)c-3n2)c1C [DDD01252709] | -42.8 | -36.8 | 4.05
COc1cc2c(cc1-c1nc3c[nH]n(C)c-3n1)OCO2 [DDD01248770] | 28.7 | 21.97 | -8.9
COCC(=O)N1Cc2[nH]c3c(C)c(-c4cccs4)nn3c(=O)c2C1 [DDD01056747] | 27.2 | 46.04 | -4.81
COc1cccc(F)c1-c1nc2c(C3CC3)[nH]n(C)c-2n1 [DDD01246655] | -18.5 | 21.14 | 0.271
CCc1c(C)[nH]c2cc(C3CCN(Cc4ccc(F)cc4)C3)nn2c1=O (stereo not drawn) [DDD01060568] | 66.5 | 40.31 | -18.6
Cn1cc(C(=O)N2CCCC(c3cc(=O)n(C)[nH]3)C2)cn1 (stereo not drawn) [DDD01060486] | 19.6 | 27.39 | -21.6
CCc1ccc(C(C)NC(=O)CCC2=NC(=C3N=CN=N3)NO2)cc1 (stereo not drawn) [DDD01068289] | 38.8 | -21.47 | -1.98
CC(NC(=O)CCC1=NC(=C2N=CN=N2)NO1)c1ccc(F)cc1F (stereo not drawn) [DDD01068293] | 33.4 | -26.534 | -2.05
CCc1c(C)nn2c(=O)cc(C3CCN(C(=O)c4ccn(C)n4)C3)[nH]c12 (stereo not drawn) [DDD01056907] | 3.623 | -25.98 | 7.915
Cc1[nH]n(C2CCS(=O)(=O)C2)c(=O)c1Cc1ccccc1Cl (stereo not drawn) [DDD01026964] | 34.1 | -0.8948 | -45.665
CCc1nn(C)c(N)c1-c1ccc2c(c1)OCO2 [DDD01074639] | 53.6 | 37.53 | -45.08
CC(=O)N1CCCN(C(=O)CCOc2ccc(C(C)C)cc2)CC1 [DDD01298039] | 52.5 | 36.9515 | -13
Cc1ncc(CN2CCc3[nH]c4cc(C(C)(C)C)nn4c(=O)c3C2)n1C [DDD01058400] | -12.3 | 26.69 | 8.62
CCc1c(C)[nH]c2cc(C3CCN(Cc4ccccc4F)C3)nn2c1=O (stereo not drawn) [DDD01270117] | 85.9 | 29.7326 | 1.7
CCC(=O)Nc1[nH]nc2c1c(C)nn2Cc1cccc(OC)c1 [DDD01063148] | -31 | 15.82 | -9.24
Cc1[nH]n(-c2ccccc2)c2nc(C(C)(C)CN3CCN(C)CC3)nc1-2 [DDD01252143] | 8.08 | 38.49 | -2.13
Cc1nc(N2CCCC2)ncc1-c1cc(=O)n2ncnc2[nH]1 [DDD01038581] | 16.8 | 10.62 | 10.6
COCCC(=O)N1Cc2[nH]c3c(C)c(-c4cccs4)nn3c(=O)c2C1 [DDD01056578] | -5.78 | -12.93 | -1.19
